We go through nine molecules from PubChem BioAssay (NCI).

What all share (assay): NCI-60 one-dose screen, 48 h (100 = growth as untreated, 0 = no growth, -100 = all killed)
One assay relates to SK-MEL-2 melanoma. As to conditions: 10 µM unless noted.
The subject of another assay is EKVX NSCLC. The note with it: 10 µM unless noted.
For a further assay, the system named is SN12C renal. The note with it: 10 µM unless noted.
In the next assay the test system is TK-10 renal. The note with it: 10 µM unless noted.
In a further assay the test system is A498 renal. The note with it: 10 µM unless noted.
Another assay has as its system CCRF-CEM leukemia. As to conditions: 10 µM unless noted.
For the next assay, the system named is MOLT-4 leukemia. The note with it: 10 µM unless noted.
A further assay concerns SR leukemia. The note with it: 10 µM unless noted.
The next assay concerns RPMI-8226 leukemia. The note with it: 10 µM unless noted.
The test system of another assay is OVCAR-8 ovarian. The note with it: 10 µM unless noted.
A further assay deals with OVCAR-5 ovarian. The note with it: 10 µM unless noted.
The subject of another assay is OVCAR-4 ovarian. The note with it: 10 µM unless noted.
Another assay relates to SK-OV-3 ovarian. As to conditions: 10 µM unless noted.
For the next assay, the system named is IGROV1 ovarian. The note with it: 10 µM unless noted.
The test system of another assay is HS 578T breast. The note with it: 10 µM unless noted.
In a further assay the test system is NCI/ADR-RES ovarian. As to conditions: 10 µM unless noted.
The test system of another assay is ACHN renal. As to conditions: 10 µM unless noted.
In the next assay the test system is OVCAR-3 ovarian. The note with it: 10 µM unless noted.
For another assay, the system named is CAKI-1 renal. The note with it: 10 µM.

Compounds without any hit were thinned out: in the full panel of roughly 83,000, 20% have a hit.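 Note: values are percent growth. 100 is the growth of untreated cells, values between 100 and 0 indicate rising inhibition; between -100 and 0 indicates cell death.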 Unmarked numbers belong to inactive results. Calls of active or inactive are those of the source. The calls were made as follows: active = growth percent below 10; inactive = the rest.

Take `CCCCOc1c(N)cc(Cl)cc1C(=O)OCCN(CC)CC`: the growth with SK-MEL-2 melanoma is 90.9%; in the assay with EKVX NSCLC it was 104%; in the assay with SN12C renal it was 97%; in the assay on TK-10 renal, 94.3%; in the assay with A498 renal, 80.1%; in the assay on CCRF-CEM leukemia, 72.6%. Besides, the growth in the assay with MOLT-4 leukemia is 58.4%; with SR leukemia it was 79.5%; in the assay with RPMI-8226 leukemia, 100%; in the assay with OVCAR-8 ovarian it was 90.8%; in the assay with OVCAR-5 ovarian, 113%; with OVCAR-4 ovarian, 118%. Moreover, the growth in the assay on SK-OV-3 ovarian was 94.5%; in the assay with IGROV1 ovarian it was 107%; in the assay on HS 578T breast, 99.7%; in the assay on NCI/ADR-RES ovarian, 107%.

Consider `c1coc(CSc2ncnc3nc[nH]c23)c1`, for which the growth with SK-MEL-2 melanoma is 105%; in the assay with EKVX NSCLC, 103%; in the assay with SN12C renal it was 102%; in the assay with TK-10 renal, 125%; in the assay with ACHN renal it was 106%; in the assay with A498 renal, 90.8%. The growth in the assay on RPMI-8226 leukemia was 107%; in the assay with OVCAR-8 ovarian, 90.3%; in the assay on OVCAR-5 ovarian, 103%; in the assay on OVCAR-4 ovarian, 99%; in the assay with SK-OV-3 ovarian it was 95.7%; with IGROV1 ovarian, 97.1%. In addition, the growth was 107% in the assay with OVCAR-3 ovarian, 106% with HS 578T breast and 106% with NCI/ADR-RES ovarian.

`O[C@@H]1CCO[C@H](c2ccc3ccccc3c2)C1`: the growth is 96% with SK-MEL-2 melanoma; 102% in the assay on EKVX NSCLC; 101% in the assay on SN12C renal; 93.9% in the assay on TK-10 renal; 73.3% in the assay on A498 renal; 103% in the assay with CCRF-CEM leukemia. Moreover, the growth was 99.1% in the assay with MOLT-4 leukemia; 95.7% with SR leukemia; 96.4% in the assay on RPMI-8226 leukemia; 106% with OVCAR-8 ovarian; 110% in the assay on OVCAR-5 ovarian; 105% with OVCAR-4 ovarian. For the same molecule, the growth is 108% in the assay with SK-OV-3 ovarian; 107% in the assay with IGROV1 ovarian; 106% in the assay on OVCAR-3 ovarian; 100% with HS 578T breast; 106% in the assay on NCI/ADR-RES ovarian.

As to `O=C(NCCNc1nccc(-c2c(-c3cccc(O)c3)nc3sccn23)n1)c1ccccc1`, the growth in the assay on SK-MEL-2 melanoma is 45.5%; with EKVX NSCLC, 94.2%; with SN12C renal it was 66.4%; with ACHN renal it was 60.5%; in the assay on CAKI-1 renal, 87.9%; in the assay with A498 renal it was 48%. Besides, the growth in the assay with CCRF-CEM leukemia is 47.3%; with MOLT-4 leukemia, 67.1%; in the assay with SR leukemia it was 68%; in the assay on RPMI-8226 leukemia, 76.8%; with OVCAR-8 ovarian it was 66.6%; in the assay with OVCAR-5 ovarian, 90.6%. For the same molecule, the growth is 98% in the assay on OVCAR-4 ovarian; 65.1% in the assay with SK-OV-3 ovarian; 57.4% with IGROV1 ovarian; 92.3% with OVCAR-3 ovarian; 99.7% with NCI/ADR-RES ovarian.

In the case of `C=C1C(=O)O[C@H]2[C@H]1CC/C(COC(=O)CCCC(=O)OC/C1=C/CC[C@@]3(C)O[C@H]3[C@H]3OC(=O)C(=C)[C@@H]3CC1)=C\CC[C@@]1(C)O[C@@H]21`, the growth in the assay with SK-MEL-2 melanoma is 19.5%; with EKVX NSCLC it was 51.1%; in the assay with SN12C renal, 15.1%; with TK-10 renal it was 7.23% (active); with A498 renal, 62.6%; with CCRF-CEM leukemia it was -11.7% (active). The growth is -19.1% (active) in the assay with MOLT-4 leukemia; 0.324% (active) in the assay on SR leukemia; -9.1% (active) in the assay on RPMI-8226 leukemia; -9.93% (active) in the assay on OVCAR-8 ovarian; 2.2% (active) with OVCAR-5 ovarian; 49.2% with OVCAR-4 ovarian. Besides, the growth in the assay with SK-OV-3 ovarian is 74.5%; with IGROV1 ovarian, 13.4%; in the assay on OVCAR-3 ovarian, -46.6% (active); in the assay with HS 578T breast, 47.1%; with NCI/ADR-RES ovarian it was 83.1%.

Consider `O=C1OC(N(Cc2ccc(Cl)cc2)c2ccccc2)c2ccccc21` (stereo unspecified), for which the growth in the assay on SK-MEL-2 melanoma is 94.4%; with EKVX NSCLC, 102%; with SN12C renal, 94.6%; in the assay with ACHN renal, 108%; with CAKI-1 renal, 103%; in the assay with A498 renal, 90.1%. In addition, the growth is 92.2% with CCRF-CEM leukemia; 81.9% in the assay on MOLT-4 leukemia; 97.8% with SR leukemia; 97.2% in the assay with RPMI-8226 leukemia; 107% with OVCAR-8 ovarian; 109% with OVCAR-5 ovarian. Also, the growth in the assay with OVCAR-4 ovarian is 116%; with SK-OV-3 ovarian it was 97.2%; with IGROV1 ovarian it was 90.7%; with OVCAR-3 ovarian, 104%; in the assay on HS 578T breast, 108%; in the assay on NCI/ADR-RES ovarian it was 105%.

Regarding `C[C@]12CC[C@@H]3c4ccc(O)c(N)c4CC[C@H]3[C@@H]1CC[C@@H]2O`, the growth with SK-MEL-2 melanoma was 102%; with EKVX NSCLC, 78.5%; in the assay on SN12C renal, 105%; with TK-10 renal, 135%; with A498 renal, 96%; in the assay on CCRF-CEM leukemia, 75.9%. The growth with MOLT-4 leukemia is 80.8%; in the assay on SR leukemia it was 98.1%; in the assay with RPMI-8226 leukemia it was 85.5%; with OVCAR-8 ovarian, 104%; in the assay on OVCAR-5 ovarian, 117%; in the assay with OVCAR-4 ovarian it was 110%. Further, the growth with SK-OV-3 ovarian was 128%; in the assay with OVCAR-3 ovarian, 100%; in the assay with HS 578T breast, 99.2%; in the assay on NCI/ADR-RES ovarian, 105%.

Take `CN1CCN(Cn2nc(-c3cc(F)c(Cl)cc3Cl)n(/N=C/c3ccc(N(C)C)cc3)c2=S)CC1`: the growth in the assay on SK-MEL-2 melanoma is 90.2%; with EKVX NSCLC, 87.1%; in the assay with SN12C renal, 102%; in the assay with TK-10 renal, 90.2%; in the assay with ACHN renal, 92.7%; with A498 renal, 78.8%. In addition, the growth in the assay on CCRF-CEM leukemia was 83.5%; in the assay on MOLT-4 leukemia it was 99.1%; in the assay on SR leukemia, 43.8%; in the assay with RPMI-8226 leukemia it was 80.9%; in the assay on OVCAR-8 ovarian, 90.8%; in the assay with OVCAR-5 ovarian it was 106%. Also, the growth was 106% with OVCAR-4 ovarian; 77.4% in the assay with SK-OV-3 ovarian; 57.8% in the assay with IGROV1 ovarian; 63.5% with HS 578T breast; 65.9% in the assay with NCI/ADR-RES ovarian.

On to `CCCCCCCCCCCCCCCC(=O)NS(=O)(=O)OC[C@H]1O[C@@H](n2cnc3c(N)ncnc32)[C@H](O)[C@@H]1O`, for which the growth in the assay on SK-MEL-2 melanoma is -24.7% (active); with EKVX NSCLC, -8.18% (active); in the assay with SN12C renal, -12.9% (active); in the assay with ACHN renal, -18.6% (active); in the assay with CAKI-1 renal, -61.4% (active); in the assay on A498 renal it was -95.6% (active). Further, the growth with CCRF-CEM leukemia was 5.11% (active); in the assay on MOLT-4 leukemia, -4.18% (active); in the assay on SR leukemia it was 0.423% (active); in the assay with RPMI-8226 leukemia, 22.8%; in the assay with OVCAR-8 ovarian, -10.9% (active); in the assay with OVCAR-5 ovarian it was -45.3% (active). Further, the growth is -48.4% (active) in the assay with OVCAR-4 ovarian; -18.5% (active) in the assay with SK-OV-3 ovarian; -52.2% (active) with IGROV1 ovarian; -75.1% (active) in the assay with OVCAR-3 ovarian; -14.6% (active) in the assay on HS 578T breast; -20.5% (active) in the assay on NCI/ADR-RES ovarian.
